# Source: PubChem BioAssay (NCATS)
# Records with an inconclusive call do not appear. Where a call stands in place of a potency, no number is given. The source made the active and inactive calls. Unless noted, the call rests on the fitted dose curve; in most records, active means well fitted curve in the direction sought with a large enough effect; inconclusive means small, poorly fitted or top-dose-only effect, or another doubt; inactive means no such curve, though single readings can be large; an effect the other way counts as inactive or inconclusive.
# Key:
# [1] = biological target: Ubiquitin carboxyl-terminal hydrolase 1 (Homo sapiens) (UniProt O94782); assay: Inhibitors of USP1/UAF1: Pilot qHTS (AID 504865); further: nearly all actives have a fitted effect of over 35% in size; further: potency means the concentration at half of the fitted maximal effect
# Outline: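 Kinetic fluorescence assay: 1nM USP1/UAF1, 15 min compound preincubation, then 150nM Ub-Rho; 480/540 nm.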
# [2] = biological target: Cytochrome P450 3A4 (Homo sapiens) (UniProt P08684); assay: qHTS Assay for Inhibitors and Substrates of Cytochrome P450 3A4 (AID 884); further: series mostly up to about 57 µM; nearly all actives have a fitted effect of over 50% in size
# Outline: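 20 nM human CYP3A4 with 25 uM Luciferin-PPXE (at KM) in 200 mM KPO4, preincubated 10 min with compound; NADPH regeneration started a 60 min RT reaction. Luciferin detected by luminescence, normalized to 57 uM ketoconazole as full inhibition.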
# [3] = biological target: Cytochrome P450 3A4 (Homo sapiens) (UniProt P08684); assay: qHTS Assay for Activators of Cytochrome P450 3A4 (AID 885); further: nearly all actives have a fitted effect of over 65% in size
# Outline: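 Quantitative HTS format: compounds preincubated with 20nM human CYP3A4 and Luciferin-PPXE substrate at KM, reaction started by NADPH regeneration, stopped after 60 min, luciferase luminescence read 20 min later.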
# [4] = Confirmation and Secondary Assay for Modulators of Hemoglobin Beta Chain Splicing at IVS2 654 locus (AID 910);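 further: per-well total GFP intensity by laser scanning cytometry after 2-day treatment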
# Outline: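 HeLa cells stably carrying EGFP interrupted by mutant beta-globin IVS2-654 intron (CMV-driven) were treated with compound for 2 days at 37C; corrected splicing was scored as total peak GFP intensity per well (488 nm excitation, 500-520 nm emission).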
# [5] = Confirmation and Secondary Assay for Modulators of Hemoglobin Beta Chain Splicing at IVS2 705 locus (AID 930);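 further: HeLa cells stably expressing the EGFP-705 splicing reporter; GFP fluorescence per well restored by corrected splicing of the IVS2-705 intron in EGFP; series mostly up to about 46 µM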
# Outline: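 HeLa IVS2-705 EGFP reporter cells, 500/well, compound 2 d at 37C; correct splicing yields fluorescent EGFP. Control: 500 nM antisense PNA. Read-out: total peak GFP intensity.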
# [6] = biological target: DNA dC->dU-editing enzyme APOBEC-3G (Homo sapiens) (UniProt Q9HC16); assay: qHTS for inhibitors of Vif-A3G interactions: Validation (AID 588379)
# Outline: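 HeLa cells stably expressing Vif and A3G-eYFP, 700 cells/well, incubated overnight at 37 deg C, then exposed to compound overnight at 37 deg C. Inhibition of Vif-mediated degradation read as increased yellow fluorescence (Ex 488/Em 500-530) by laser-scanning cytometry.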
# [7] = biological target: Cytochrome P450 2D6 (Homo sapiens) (UniProt P10635); assay: qHTS Assay for Inhibitors and Substrates of Cytochrome P450 2D6 (AID 891); further: potency means the concentration at half of the fitted maximal effect; nearly all actives have a fitted effect of over 60% in size
# Outline: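 Human CYP2D6 (5 nM) with 30 uM Luciferin-ME EGE (at Km) in 100 mM KPO4, compound preincubated 10 min, then NADPH regeneration system for 60 min at room temperature. Luciferin read by luminescence; normalized to 1.43 uM quinidine.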
# [8] = MultiTox-Fluor Cytotoxicity Assay - LYMP1-001 - Live Cells (AID 947)
# [9] = Cell Viability - LYMP2-005 (AID 967); further: series mostly up to about 92 µM
# Outline: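 qHTS viability screen in LYMP2-005 cells: 24 h at 37 C with compound, ATP luminescence via CellTiter-Glo, AC50 from Hill curves.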
# [10] = biological target: Estrogen receptor (Homo sapiens) (UniProt P03372); assay: qHTS assay for small molecule agonists of estrogen receptor alpha signaling (AID 588514; calls by dose curve; further: nearly all actives have a fitted effect of over 70% in size)
# Outline: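 Reporter-gene assay. […] controls beta-lactamase in HEK 293 GripTite cells; after 18 hrs with compound, CCF4 substrate is added for 2 hrs and fluorescence is read.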
# [11] = biological target: Peroxisome proliferator-activated receptor gamma (Homo sapiens) (UniProt P37231); assay: qHTS assay for small molecule agonists of peroxisome proliferator-activated receptor gamma signaling (AID 588536; active means well fitted curve in the direction sought with a large enough effect in the signal ratio, with a control signal flat, not every such curve was filed as active; the % refers to the signal ratio)
# Outline: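 HEK293 UAS-bla reporter line, 1% charcoal/dextran FBS; titration, 16 h, 37 C; CCF4 loading 2 h RT; fluorescence 460/530 nm. Normalized to rosiglitazone 2 uM = 100%, DMSO = 0%.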
# [12] = biological target: Peroxisome proliferator-activated receptor gamma (Homo sapiens) (UniProt P37231); assay: qHTS assay for small molecule antagonists of peroxisome proliferator-activated receptor gamma signaling (AID 588537; active means well fitted inhibition curve with a large enough effect in the signal ratio, with a control signal flat, not every such curve was filed as active; the % refers to the signal ratio;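 further: reporter cells co-stimulated with 50 nM rosiglitazone agonist during compound treatment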)
# Outline: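 PPAR-gamma-UAS-bla HEK293 cells (3000/well, 1% charcoal/dextran-stripped FBS) were preincubated 6-6.5 h at 37 C, given titrated compounds, then stimulated with 50 nM rosiglitazone for 16 h. Beta-lactamase activity was read with CCF4 dye; IC50 came from Hill fits.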
# [13] = biological target: Vitamin D3 receptor (Homo sapiens) (UniProt P11473); assay: qHTS assay for small molecule antagonists of vitamin D receptor signaling (AID 588541; calls by dose curve;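 further: receptor activated by calcitriol during compound treatment; series mostly up to about 77 µM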)
# Outline: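 VDR-UAS-bla HEK293T cells (2000/well, 2% charcoal-stripped FBS) were treated with titrated compounds plus 1-alpha,25-dihydroxyvitamin D3 (50 nM or 3 nM final) for 16 h at 37 C. CCF4 beta-lactamase fluorescence was read; Hill fits gave IC50.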
# [14] = biological target: Thyroid hormone receptor beta (Homo sapiens) (UniProt P10828); assay: qHTS assay for small molecule antagonists of thyroid hormone receptor beta signaling (AID 588547; active means well fitted inhibition curve with a large enough effect in the signal ratio, with a control signal flat, not every such curve was filed as active; the % refers to the signal ratio;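 further: cells stimulated with 0.4 nM T3 agonist during compound exposure; series mostly up to about 77 µM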); conditions: TR-UAS-bla HEK293, beta-lactamase ratio, antagonist mode, 18 h
# Outline: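 TR-UAS-bla GripTite HEK293 cells in 2% charcoal/dextran FBS medium were preincubated 4 h at 37 C, given compound (0.59 nM to 92 uM) plus 0.4 nM T3 (final) for 18 h, then CCF4 for 2 h at RT; Hill fit gave IC50.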
# [15] = qHTS assay for small molecule activators of the p53 signaling pathway (AID 651743; active means well fitted activation curve with a large enough effect in the signal ratio, not every such curve was filed as active; the % refers to the signal ratio; further: series mostly up to about 92 µM); conditions: HCT-116 p53RE-bla, beta-lactamase FRET ratio, 16 h; activation: stronger effect = higher value
# Outline: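 p53RE-bla HCT-116 cells with a stably integrated beta-lactamase reporter under p53 response elements were plated, rested 5 hours at 37 C/5% CO2, then exposed to compounds in DMSO for 16 hours at 37 C. LiveBLAzer B/G FRET substrate was read after 2 hours at room temperature.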
# [16] = qHTS assay for environmental chemicals that activate the Aryl hydrocarbon Receptor (AhR) signaling pathway (AID 651777); conditions: 1A2-DRE human hepatoma cells, luciferase, 24 h; activation: stronger effect = higher value; further: nearly all actives have a fitted effect of over 15% in size
# Outline: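 Concentration–response screening used 1,200 1A2-DRE cells per well, 24 hr compound exposure (37 C, 5% CO2), and One-Glo luminescence as the AhR-driven CYP1A2 reporter signal.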
# [17] = biological target: Peroxisome proliferator-activated receptor alpha (Homo sapiens) (UniProt Q07869); assay: qHTS assay for small molecule agonists of the peroxisome proliferator-activated receptor alpha (PPARalpha) signaling pathway (AID 651778); conditions: PathHunter PPARalpha complementation, chemiluminescence, 6 h; max response: stronger effect = higher value
# Outline: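 Cells plated at 2,000/well and held overnight at 37 C, 5% CO2, then compound added by pin tool for 6 hr; after PathHunter detection reagent and 60 min at room temperature, chemiluminescence from enzyme complementation was read.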
# [18] = biological target: Glucocorticoid receptor (Homo sapiens) (UniProt P04150); assay: qHTS assay for small molecule agonists of glucocorticoid receptor signaling (AID 588532; active means well fitted curve in the direction sought with a large enough effect in the signal ratio, with a control signal flat; the % refers to the signal ratio); conditions: HeLa MMTV-bla, beta-lactamase ratio, agonist, 18 h; activation: stronger effect = higher value, percent of dexamethasone control, DMSO zero
# Outline: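 Stimulation of a glucocorticoid response element-driven beta-lactamase gene was measured in HeLa cells. Responses were scaled between DMSO basal and 0.1 uM dexamethasone, then fitted for half-maximal stimulation.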
# [19] = biological target: Glucocorticoid receptor (Homo sapiens) (UniProt P04150); assay: qHTS assay for small molecule antagonists of glucocorticoid receptor signaling (AID 588533; active means well fitted inhibition curve with a large enough effect in the signal ratio, with a control signal flat, not every such curve was filed as active; the % refers to the signal ratio;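 further: cells stimulated with 2 nM dexamethasone as agonist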)
# Outline: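 Antagonist-mode qHTS: compound titrations added to GRE-bla HeLa cells, then dexamethasone 2 nM final; 18 h, 37 C. CCF4 FRET fluorescence normalized to dexamethasone and DMSO; IC50 from Hill fit.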
# [20] = qHTS assay for small molecule antagonists of peroxisome proliferator-activated receptor delta signaling (AID 588535; active means well fitted inhibition curve with a large enough effect in the signal ratio, with a control signal flat, not every such curve was filed as active; the % refers to the signal ratio;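 on max response: cells co-treated with a PPAR-delta agonist as stimulator during compound exposure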); conditions: HEK293T PPARd-UAS-bla, beta-lactamase FRET ratio, 18 h; 460 nm channel
# Outline: (§1)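 GeneBLAzer PPAR-delta-UAS-bla HEK293T cells in medium with 2% charcoal/dextran FBS were preincubated 5 hrs at 37 C, then given compounds, incubated 18 hrs at 37 C, and read by CCF4 beta-lactamase fluorescence; IC50 from Hill fits.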
# [21] = biological target: Peroxisome proliferator-activated receptor delta (Homo sapiens) (UniProt Q03181); assay: as above
# Outline: as §1
# [22] = biological target: Vitamin D3 receptor (Homo sapiens) (UniProt P11473); assay: qHTS assay for small molecule agonists of vitamin D receptor signaling (AID 588543; calls by dose curve)
# Outline: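 qHTS in agonist mode: compound titrations stimulate a VDR-driven β-lactamase reporter in HEK293T cells over 16 h at 37 °C. Response normalized to 50 nM 1α,25-dihydroxyvitamin D3 = 100%, DMSO = 0%; Hill fitting gives EC50 and maximal response.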
# [23] = qHTS assay for small molecule antagonists of retinoid X receptor alpha signaling (AID 588546; active means well fitted inhibition curve with a large enough effect in the signal ratio, with a control signal flat, not every such curve was filed as active; the % refers to the signal ratio;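 further: cells stimulated with 9-cis-retinoic acid as agonist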); conditions: HEK293T RXRa-UAS-bla, beta-lactamase ratio, antagonist mode; measured here: W530 green channel, cytotoxicity proxy
# Outline: (§2)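 Beta-lactamase reporter inhibition, read as CCF4 fluorescence ratio (ex 405, em 460/530 nm) after 2 h at RT. HEK293T UAS-bla cells, 2500/well, were stimulated with 9-cis-RA at 500 or 100 nM final alongside test compound for 18 h at 37 C.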
# [24] = biological target: Retinoic acid receptor RXR-alpha (Homo sapiens) (UniProt P19793); assay: as above; conditions: HEK293T RXRa-UAS-bla, beta-lactamase ratio, antagonist mode
# Outline: as §2
# [25] = qHTS assay for small molecule agonists of the antioxidant response element (ARE) signaling pathway (AID 651741; active means well fitted activation curve with a large enough effect in the signal ratio; the % refers to the signal ratio)
# Outline: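 ARE-bla HepG2 cells (beta-lactamase reporter under ARE control) were plated at 2,000 cells/well, preincubated 5 h at 37 C/5% CO2, then treated with DMSO-dissolved compounds for 16 h at 37 C; LiveBLAzer B/G FRET substrate added, fluorescence read after 2 h at room temperature.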
# [26] = qHTS assay for small molecule activators of the nuclear factor-kappa B (NF-kB) signaling pathway (AID 651749; active means well fitted activation curve with a large enough effect in the signal ratio; the % refers to the signal ratio; further: series mostly up to about 77 µM); conditions: NF-kB-bla ME-180 cells, beta-lactamase FRET ratio, 16 h; activation: stronger effect = higher value
# Outline: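 ME-180 cells stably carrying a beta-lactamase reporter under an NF-kB response element were exposed to compound or DMSO vehicle for 16 hr at 37C, 5% CO2. Pathway activation was read by FRET, since reporter expression disrupts FRET.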
# [27] = qHTS assay for small molecule agonists of the antioxidant response element (ARE) signaling pathway measured by Nrf2-dependant transcriptional activity (AID 720636; active means well fitted curve in the direction sought with a large enough effect in the repeat runs; an effect the other way counts as inactive or inconclusive;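 further: HepG2 cells with an ARE-driven luciferase reporter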)
# Outline: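 Attachment 6 hr at 37 C, then compound versus DMSO vehicle for 16 hr in ARE-luc HepG2 cells (1% dialyzed FBS); luminescence recorded 30 min after ONE-Glo addition at room temperature.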
# [28] = qHTS assay for cell viability of the p53RE-bla HCT-116 cell line (AID 743292); further: nearly all actives have a fitted effect of over 55% in size
# Outline: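 Compound-exposed HCT-116 (p53RE-bla) cells, 4,000 per well, were kept 16 h at 37 C following a 5 h preincubation. Cell number was estimated from total ATP by CellTiter-Glo luminescence read after 30 min at room temperature.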
# [29] = biological target: Nuclear receptor subfamily 1 group I member 2 (Rattus norvegicus) (UniProt Q9R1A7); assay: qHTS assay for small molecule activators of the rat pregnane X receptor (rPXR) signaling pathway (AID 651751; call rule not given here); conditions: rPXR reporter cells, luciferase (One-Glo), 24 h
# Chain of Nuclear receptor subfamily 1 group I member 2 (Rattus norvegicus) (Q9R1A7 whole entry, looked up): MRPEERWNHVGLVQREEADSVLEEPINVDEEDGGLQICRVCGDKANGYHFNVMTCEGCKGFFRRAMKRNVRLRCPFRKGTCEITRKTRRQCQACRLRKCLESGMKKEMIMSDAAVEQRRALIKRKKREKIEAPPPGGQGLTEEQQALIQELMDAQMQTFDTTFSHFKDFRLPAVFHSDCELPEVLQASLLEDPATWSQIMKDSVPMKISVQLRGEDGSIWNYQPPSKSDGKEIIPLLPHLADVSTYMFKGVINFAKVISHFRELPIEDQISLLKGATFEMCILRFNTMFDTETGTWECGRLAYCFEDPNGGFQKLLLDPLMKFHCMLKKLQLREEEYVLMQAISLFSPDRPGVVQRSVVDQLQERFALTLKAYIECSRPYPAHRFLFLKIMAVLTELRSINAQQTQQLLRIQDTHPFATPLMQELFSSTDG
# Chain of Ubiquitin carboxyl-terminal hydrolase 1 (Homo sapiens) (O94782 whole entry, looked up): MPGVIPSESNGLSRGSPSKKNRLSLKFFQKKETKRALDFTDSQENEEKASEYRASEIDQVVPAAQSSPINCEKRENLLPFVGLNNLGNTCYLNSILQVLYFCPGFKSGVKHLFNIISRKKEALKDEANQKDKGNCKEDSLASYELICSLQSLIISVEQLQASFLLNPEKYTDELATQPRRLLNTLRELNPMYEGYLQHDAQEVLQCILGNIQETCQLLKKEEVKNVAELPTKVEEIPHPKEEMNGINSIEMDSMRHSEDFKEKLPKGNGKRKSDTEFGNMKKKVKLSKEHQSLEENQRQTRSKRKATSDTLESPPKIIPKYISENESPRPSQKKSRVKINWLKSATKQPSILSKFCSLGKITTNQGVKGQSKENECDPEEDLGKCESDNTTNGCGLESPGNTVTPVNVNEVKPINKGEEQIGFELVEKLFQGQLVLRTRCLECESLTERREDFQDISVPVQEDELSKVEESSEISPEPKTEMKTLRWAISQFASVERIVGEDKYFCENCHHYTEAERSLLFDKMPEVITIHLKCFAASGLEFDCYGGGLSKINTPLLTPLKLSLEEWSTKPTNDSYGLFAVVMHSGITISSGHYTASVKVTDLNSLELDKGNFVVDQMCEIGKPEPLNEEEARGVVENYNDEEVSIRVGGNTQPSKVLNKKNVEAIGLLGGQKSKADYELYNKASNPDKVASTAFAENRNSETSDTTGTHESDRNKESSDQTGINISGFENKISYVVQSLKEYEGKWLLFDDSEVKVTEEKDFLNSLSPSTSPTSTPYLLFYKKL
# Chain of Vitamin D3 receptor (Homo sapiens) (P11473 whole entry, looked up): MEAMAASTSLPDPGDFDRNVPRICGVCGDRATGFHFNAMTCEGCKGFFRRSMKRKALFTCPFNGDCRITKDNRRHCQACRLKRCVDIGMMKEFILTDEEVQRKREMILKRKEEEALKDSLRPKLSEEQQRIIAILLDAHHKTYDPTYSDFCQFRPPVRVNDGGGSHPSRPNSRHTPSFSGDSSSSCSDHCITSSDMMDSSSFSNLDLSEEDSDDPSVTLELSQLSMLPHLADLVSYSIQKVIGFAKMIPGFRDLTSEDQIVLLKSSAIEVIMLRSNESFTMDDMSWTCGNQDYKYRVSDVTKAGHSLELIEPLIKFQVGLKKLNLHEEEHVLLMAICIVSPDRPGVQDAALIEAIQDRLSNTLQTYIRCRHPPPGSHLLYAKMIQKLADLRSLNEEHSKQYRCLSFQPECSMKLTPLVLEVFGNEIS
# Chain of Glucocorticoid receptor (Homo sapiens) (P04150 whole entry, looked up): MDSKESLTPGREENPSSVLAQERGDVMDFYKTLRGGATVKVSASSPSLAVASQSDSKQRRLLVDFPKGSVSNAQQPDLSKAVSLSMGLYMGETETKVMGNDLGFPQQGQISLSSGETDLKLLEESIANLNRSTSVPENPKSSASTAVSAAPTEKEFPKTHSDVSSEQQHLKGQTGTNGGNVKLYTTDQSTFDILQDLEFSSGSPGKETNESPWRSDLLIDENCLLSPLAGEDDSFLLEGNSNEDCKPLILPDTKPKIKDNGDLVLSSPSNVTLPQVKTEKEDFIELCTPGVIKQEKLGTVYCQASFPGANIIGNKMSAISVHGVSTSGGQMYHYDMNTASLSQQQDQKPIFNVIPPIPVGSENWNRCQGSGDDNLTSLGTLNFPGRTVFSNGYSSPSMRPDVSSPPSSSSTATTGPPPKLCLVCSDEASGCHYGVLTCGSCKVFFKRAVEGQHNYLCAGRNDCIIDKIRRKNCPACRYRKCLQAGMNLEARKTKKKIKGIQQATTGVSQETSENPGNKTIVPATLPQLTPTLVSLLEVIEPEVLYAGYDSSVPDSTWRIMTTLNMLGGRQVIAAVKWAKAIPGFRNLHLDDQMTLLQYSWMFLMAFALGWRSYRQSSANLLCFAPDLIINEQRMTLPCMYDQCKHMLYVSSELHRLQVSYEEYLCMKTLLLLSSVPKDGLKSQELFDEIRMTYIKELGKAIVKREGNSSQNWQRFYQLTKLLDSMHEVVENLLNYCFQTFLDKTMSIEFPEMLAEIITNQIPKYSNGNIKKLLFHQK
# Chain of Peroxisome proliferator-activated receptor gamma (Homo sapiens) (P37231 whole entry, looked up): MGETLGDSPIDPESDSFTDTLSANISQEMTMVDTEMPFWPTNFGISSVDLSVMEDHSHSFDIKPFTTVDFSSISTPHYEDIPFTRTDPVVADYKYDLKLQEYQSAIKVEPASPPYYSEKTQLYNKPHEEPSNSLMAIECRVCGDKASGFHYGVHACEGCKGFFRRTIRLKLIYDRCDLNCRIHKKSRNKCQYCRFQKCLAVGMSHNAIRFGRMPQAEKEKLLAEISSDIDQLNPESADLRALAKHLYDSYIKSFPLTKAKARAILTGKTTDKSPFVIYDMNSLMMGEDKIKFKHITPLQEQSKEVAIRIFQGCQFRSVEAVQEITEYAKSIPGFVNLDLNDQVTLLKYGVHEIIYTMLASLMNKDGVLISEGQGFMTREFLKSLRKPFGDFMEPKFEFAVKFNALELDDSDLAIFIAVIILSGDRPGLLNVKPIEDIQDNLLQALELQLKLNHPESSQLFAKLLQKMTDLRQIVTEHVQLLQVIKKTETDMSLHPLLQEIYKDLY
# Chain of Cytochrome P450 3A4 (Homo sapiens) (P08684 whole entry, looked up): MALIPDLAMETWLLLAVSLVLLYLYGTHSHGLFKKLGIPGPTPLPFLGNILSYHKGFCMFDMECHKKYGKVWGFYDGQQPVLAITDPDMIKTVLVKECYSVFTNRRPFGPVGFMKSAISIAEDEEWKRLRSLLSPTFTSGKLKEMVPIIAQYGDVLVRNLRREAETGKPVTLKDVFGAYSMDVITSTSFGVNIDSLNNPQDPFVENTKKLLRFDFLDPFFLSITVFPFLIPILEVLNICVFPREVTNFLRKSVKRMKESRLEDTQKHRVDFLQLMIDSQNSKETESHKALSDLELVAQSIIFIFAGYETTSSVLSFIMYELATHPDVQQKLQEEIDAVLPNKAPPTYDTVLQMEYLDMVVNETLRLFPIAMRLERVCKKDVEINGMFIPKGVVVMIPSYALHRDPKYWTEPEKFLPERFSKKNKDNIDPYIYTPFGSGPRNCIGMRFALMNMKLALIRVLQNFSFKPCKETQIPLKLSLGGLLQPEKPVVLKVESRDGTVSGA
# Chain of Peroxisome proliferator-activated receptor alpha (Homo sapiens) (Q07869 whole entry, looked up): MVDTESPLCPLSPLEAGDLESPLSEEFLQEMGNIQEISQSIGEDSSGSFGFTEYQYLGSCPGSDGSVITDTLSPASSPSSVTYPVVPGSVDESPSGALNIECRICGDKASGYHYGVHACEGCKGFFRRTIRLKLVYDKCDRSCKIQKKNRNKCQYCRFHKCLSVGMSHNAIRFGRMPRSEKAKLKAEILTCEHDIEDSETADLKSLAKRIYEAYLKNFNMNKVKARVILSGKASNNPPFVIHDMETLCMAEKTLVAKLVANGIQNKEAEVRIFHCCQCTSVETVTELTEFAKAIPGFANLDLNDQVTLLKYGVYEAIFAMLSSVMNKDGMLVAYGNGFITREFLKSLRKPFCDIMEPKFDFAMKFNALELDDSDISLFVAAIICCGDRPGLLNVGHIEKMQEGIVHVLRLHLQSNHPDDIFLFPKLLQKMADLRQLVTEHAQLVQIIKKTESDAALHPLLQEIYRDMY
# Chain of Thyroid hormone receptor beta (Homo sapiens) (P10828 whole entry, looked up): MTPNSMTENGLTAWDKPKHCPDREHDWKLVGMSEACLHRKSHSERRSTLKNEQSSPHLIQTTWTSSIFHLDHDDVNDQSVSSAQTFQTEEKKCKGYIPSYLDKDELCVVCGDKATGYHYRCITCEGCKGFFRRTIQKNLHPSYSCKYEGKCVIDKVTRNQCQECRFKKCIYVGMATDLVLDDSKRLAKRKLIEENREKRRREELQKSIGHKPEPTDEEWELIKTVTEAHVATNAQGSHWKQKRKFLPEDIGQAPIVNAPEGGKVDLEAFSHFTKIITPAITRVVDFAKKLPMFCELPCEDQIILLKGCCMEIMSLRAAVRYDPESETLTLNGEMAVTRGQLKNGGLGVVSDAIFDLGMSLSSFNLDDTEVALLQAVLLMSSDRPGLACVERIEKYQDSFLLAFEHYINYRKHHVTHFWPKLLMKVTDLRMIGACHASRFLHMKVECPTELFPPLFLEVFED
# Chain of Retinoic acid receptor RXR-alpha (Homo sapiens) (P19793 whole entry, looked up): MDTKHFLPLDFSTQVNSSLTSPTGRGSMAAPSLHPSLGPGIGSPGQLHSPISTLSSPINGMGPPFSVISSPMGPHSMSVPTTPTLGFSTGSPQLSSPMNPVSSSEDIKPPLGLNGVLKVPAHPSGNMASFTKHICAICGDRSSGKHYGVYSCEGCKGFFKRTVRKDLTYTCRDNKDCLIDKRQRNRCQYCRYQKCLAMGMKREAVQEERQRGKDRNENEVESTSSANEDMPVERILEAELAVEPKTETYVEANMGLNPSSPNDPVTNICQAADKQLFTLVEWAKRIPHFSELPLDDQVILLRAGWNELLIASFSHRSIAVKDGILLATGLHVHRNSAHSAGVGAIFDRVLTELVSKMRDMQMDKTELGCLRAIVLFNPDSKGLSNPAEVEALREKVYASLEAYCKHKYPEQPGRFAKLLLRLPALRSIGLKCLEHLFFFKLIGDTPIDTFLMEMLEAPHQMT
compound,measurement,setting,value
CC[N+](C)(CC)CCC[n+]1c(-c2ccccc2)c2cc(N)ccc2c2ccc(N)cc21,Potency,[1],7.94 µM (active)
CC1=CC(=O)c2c(O)cccc2C1=O,Potency,[2],inactive
same,Potency,[3],inactive
same,Potency,[4],inactive
same,outcome,[5],inactive
same,Potency,[1],17.8 µM (active)
same,outcome,[6],inactive
CC(=O)O[C@H]1C[C@H]2CC[C@@H]3[C@H]4C[C@@H]([N+]5(C)CCCCC5)[C@@H](OC(C)=O)[C@]4(C)CC[C@@H]3[C@@]2(C)C[C@@H]1[N+]1(C)CCCCC1,Potency,[1],inactive
CNC(C)C1CC[C@H](N)[C@@H](OC2C(N)C[C@H](N)[C@@H](OC3OC[C@](C)(O)C(NC)[C@H]3O)C2O)O1 (some centres not stated),Potency,[1],inactive
CC[C@@H]1CN2CCc3cc(OC)c(OC)cc3[C@@H]2C[C@@H]1C[C@H]1NCCc2cc(OC)c(OC)cc21,Potency,[1],inactive
C=CCO[C@@H](Cn1ccnc1)c1ccc(Cl)cc1Cl,Potency,[7],5.01 µM (active)
CN1[C@H]2CC(OC(=O)[C@H](CO)c3ccccc3)C[C@H]1[C@H]1O[C@H]12 (some centres not stated),Potency,[8],inactive
same,Potency,[9],inactive
CSc1nc(NC(C)C)nc(NC(C)C)n1,Potency,[10],inactive
same,Potency,[11],inactive
same,Potency,[12],inactive
same,Potency,[13],inactive
same,activity change % (negative = inhibition),[14],-0.16% (inactive)
same,activation,[15],-3.76% (inactive)
same,activation,[16],-2.16% (inactive)
same,max response,[17],8.44% (inactive)
CCCCN(CC)c1c([N+](=O)[O-])cc(C(F)(F)F)cc1[N+](=O)[O-],activation,[18],-5.8% (inactive)
same,Potency,[19],inactive
same,max response,[20],41.5%
same,Potency,[21],inactive
same,Potency,[13],inactive
same,outcome,[22],inactive
same,max response,[23],-9.26%
same,max response,[24],-14% (inactive)
same,Potency,[25],inactive
same,activation,[15],-2.46% (inactive)
same,activation,[26],-1.55% (inactive)
same,activation,[16],-0.444% (inactive)
same,max response,[17],-2.71% (inactive)
same,Potency,[27],inactive
same,Potency,[28],inactive
same,max response,[29],3.44% (inactive)
